# The entries come from a sample that favours hits as a whole.
# Pin1 inhibitor – inhibitors of human Pin1; 0.009% of 390,000 active; Potency, µM (doses to about 115 µM), for the others: at the top dose activity, negative = inhibition, most hits filed as inhibitors; AID 504891; Pin1 FP peptide displacement, HiFluor488, 10 min; active means well fitted inhibition curve with a large enough effect in the polarisation, with a control signal flat, not every such curve was filed as active; inconclusive means small, poorly fitted or top-dose-only effect, or effect the other way, or a change in a side signal; inactive means no such curve, though single readings can be large or run the other way; the % refers to the polarisation; further: potency means the concentration at half of the fitted maximal effect
# Target sequence (Q13526 whole entry, looked up): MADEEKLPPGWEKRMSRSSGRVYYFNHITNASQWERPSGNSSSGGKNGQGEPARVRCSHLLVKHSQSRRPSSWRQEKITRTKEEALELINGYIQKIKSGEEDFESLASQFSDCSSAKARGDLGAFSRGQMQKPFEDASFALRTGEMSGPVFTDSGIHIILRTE
# PI4K2A block – inhibitors of human PI4K2A | AID 1346378 | 0.13% of 420,000 active | activity change, negative = inhibition, % at 76.9 µM | Q9BTU6 | purified PI4K2A, ADP-Glo luminescence, 1 h; active compounds read low; in the data active means activity change below about -50%; inconclusive means mostly about -30% to -49%;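 further: -100% = wells without enzyme as full effect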
#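 Compounds are screened against recombinant PI4K2A using PI as substrate and ATP, the latter dispensed at 300 microM. Reactions run one hour at ambient temperature before ADP-Glo detection; full inhibition defined by wells lacking enzyme.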
# PI5P4Ka inh – PI5P4K alpha (human) kinase inhibition. P48426. PI5P4Kalpha enzyme, ADP-Glo luminescence, 60 min; active compounds read low. max response, %. 1.2% of 330,000 active. AID 652105; active means max response of -50% or lower; inconclusive means between -30% and -50%; inactive means -30% or higher; further: value at the top dose of about 77 µM
# Target sequence (P48426 whole entry, looked up): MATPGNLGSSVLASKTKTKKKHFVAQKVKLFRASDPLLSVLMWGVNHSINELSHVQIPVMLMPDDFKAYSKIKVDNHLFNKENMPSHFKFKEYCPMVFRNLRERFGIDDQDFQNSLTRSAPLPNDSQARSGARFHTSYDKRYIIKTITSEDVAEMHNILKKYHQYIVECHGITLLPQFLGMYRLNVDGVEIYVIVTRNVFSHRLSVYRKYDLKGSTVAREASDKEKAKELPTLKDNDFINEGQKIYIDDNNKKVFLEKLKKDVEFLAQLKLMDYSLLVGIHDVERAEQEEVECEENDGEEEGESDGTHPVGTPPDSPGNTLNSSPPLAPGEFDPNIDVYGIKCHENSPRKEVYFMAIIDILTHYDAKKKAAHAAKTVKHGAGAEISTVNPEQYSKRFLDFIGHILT
#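 Reactions run in 0.038 M HEPES pH 7.4, 0.28 mM EGTA, 0.1% CHAPS and 5% DMSO, with PI5P4Kalpha, substrate, compound and 5 microM ATP final, one hour at room temperature. Readout is ADP-Glo luminescence.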
# PGK inhibitor – blocks T. brucei phosphoglycerate kinase; PGK/GAPDH coupled, Kinase-Glo luminescence, 60 min; 0.043% of 380,000 active; P07378; Potency, µM (titrated, usually from 57.5 µM), for the others: at the highest dose activity change, negative = inhibition, most hits filed as inhibitors; active means well fitted inhibition curve with a large enough effect; inconclusive means small, poorly fitted or top-dose-only effect; inactive means no such curve, though single readings can be large or run the other way; further: potency means the concentration at half of the fitted maximal effect; nearly all actives have a fitted effect of over 60% in size
#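 Luminescent ATP detection (Kinase-Glo Plus) follows a 60-minute room-temperature incubation, with wells lacking PGK as controls. Buffer: 100 mM TEA (pH 7.6), 5 mM MgCl2, 0.01% Tween-20. Coupling enzyme GAPDH (100 nM final) supplies unstable 1,3-BPG in-well.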
# The depositor's hits bear a star; i = inactive; ? = inconclusive; . = not tested or not shown. Unless noted, on the % scale 0 is the no-effect control and ±100 the full control effect.
SMILES,Pin1 inhibitor,PI4K2A block,PI5P4Ka inh,PGK inhibitor
Cn1nnnc1Sc1ncnc2scc(-c3ccccc3C#N)c12,6%,.,.,.
CSC1=C(C#N)C2(CCCCC2)C(C(=O)Nc2ccccc2)=C(C)N1,1%,10,3,-1%
COc1ccc(NC(=O)C(c2ccccc2F)n2c(=O)c(-c3ccco3)nc3ccccc32)cc1 (centres undefined),.,-3,-15,.
O=C1NC(=S)S/C1=C\c1coc2ccc(O)cc2c1=O,8%,-26,-100*,-11%
Cn1c(=O)c2sccc2n2c(CCCC(=O)N3CCN(c4ccccn4)CC3)nnc12,12%,7,2,-3%
Cc1nc(NC(=O)c2ccco2)sc1C(=O)O,0%,-67*,?,?
O=C(COC(=O)CC1CC2CCC1C2)Nc1ccc(Cl)c(S(=O)(=O)N2CCOCC2)c1 (centres undefined),21%,-1,4,-6%
Cc1cc2[nH]c3c(=O)n(Cc4ccccc4F)ncc3c2s1,-3%,.,.,.
C/C(=N\NC(=O)c1c[nH]c2ccccc12)c1ccccn1,3%,0,4,-2%
N#Cc1ccc2c(=O)n(-c3ccccc3)sc2c1,.,-4,-85*,1%
CCOC(=O)c1ccc(N2CSC3=C(C#N)C(c4cccs4)CC(=O)N3C2)cc1 (centres undefined),-3%,-3,-70*,0%
CN1C(=O)C2(Oc3ccccc3C3CC(c4ccccc4)=NN32)c2ccccc21 (centres undefined),29%,-4,1,-3%
CCN(CC)c1ccc(/C=C2/C(=O)c3ccc(C(=O)O)cc3C2=O)cc1,?,-24,-92*,-25%
CCOC(=O)CSC1=NC(=O)/C(=C/c2ccc(OC)cc2)S1,?,1,-51*,-8%
O=C(c1ccco1)N1CCN(Cc2ccc(Cl)cc2)CC1,0%,-65*,2,-3%
NC(=O)C1CCN(C2=C(Cl)C(=O)c3ccccc3C2=O)CC1,-10%,-2,.,-7%
O=C(COc1ccccc1)N/N=C/c1ccc([N+](=O)[O-])o1,-15%,-9,-55*,-13%
O=C1c2cccnc2-c2ncccc21,1%,3,1,-3%
COc1cccc(/C=C2\SC(=S)NC2=O)c1OS(=O)(=O)c1ccc(NC(C)=O)cc1,4%,1,?,-12%
Cc1csc(NC(=O)Cn2nc(C)c([N+](=O)[O-])c2C)n1,-6%,-2,4,i
C/C(C=NNC(=O)c1cc(-c2ccc(C)c(C)c2)n[nH]1)=C/c1ccco1,.,-4,.,.
CC(C)CS(=O)(=O)C1=NSC2=NC(=O)/C(=C\c3ccc(OC(=O)c4ccco4)cc3)C(=N)N21,1%,-7,-86*,-12%
COc1cccc(C2C(C#N)=C(NC(=O)CCc3ccccc3)Oc3ccc4ccccc4c32)c1 (centres undefined),-5%,.,.,.
COc1cccc(/C=N/Nc2ccnc(=O)[nH]2)c1O,6%,?,-20,-18%
CCOc1ccc(-c2nc(S(=O)(=O)c3ccccc3)c(NC)o2)cc1,-8%,1,-3,4%
SMILES,Pin1 inhibitor,PI4K2A block,PI5P4Ka inh,PGK inhibitor
COc1cc(-c2ccc3ncnc(N(C)Cc4csc(C)n4)c3c2)cc(OC)c1OC,-1%,.,.,.
Oc1cc2c(cc1O)C1c3ccc(O)c(O)c3OCC1(O)C2 (centres undefined),?,-10,-74*,?
O=C(NC(=S)N1CCCC1)c1ccc(Cl)cc1,-2%,6,-10,1%
O=c1c2ccccc2nc(N/N=C/c2c(O)ccc3ccccc23)n1O,?,-2,-78*,-6%
O=C(N/N=C/c1ccc2c(c1)OCO2)c1cc(-c2ccco2)nc2ccccc12,?,-20,-55*,-6%
Nc1c(S(=O)(=O)O)cc(NC(=O)c2ccccc2)c2c1C(=O)c1ccccc1C2=O,.,-29,-77*,.
N#Cc1c(-c2ccccc2)[nH]c(=O)[nH]c1=O,-9%,3,-92*,2%
O=C(O)c1ccc2c(c1)S(=O)(=O)c1ccccc1C2=O,2%,0,-74*,.
Cc1cc(C=O)c(C)n1-c1ccc(Cl)c(C(=O)O)c1,?,-5,-54*,?
OCCSc1ccc2nnc(-c3ccccc3)n2n1,2%,.,.,.
N=c1c2c(ccn1CCc1ccccc1)Oc1ccc3ccccc3c1C2c1ccccc1 (centres undefined),27%,.,.,.
N#Cc1cc(Sc2ccccn2)c([N+](=O)[O-])cc1C#N,0%,-6,-86*,-4%
C/[N+]([O-])=C\c1coc2ccccc2c1=O,-8%,-2,-10,-1%
CCOC(=O)Cc1csc(NC(=O)CSc2nc(-c3ccccc3)c(C#N)c(=O)[nH]2)n1,3%,-9,-65*,-1%
O=C(Nc1nc2ccccc2[nH]1)c1ccccc1F,-1%,-80*,-12,8.9µM*
CCOc1cc(/C=N\NC(=O)C2C(=O)NCC2c2ccccc2)ccc1OC (centres undefined),-3%,7,-5,i
CC(N)C(=O)NC(C(=O)NC(C)C(=O)Nc1cccc2ccccc12)C(C)C (centres undefined),.,-2,0,.
CN(C)CCOC(c1ccccc1)c1ccc(Br)cc1 (centres undefined),.,3,.,.
CCOC(=O)C1CCCN(C2=NC(=O)/C(=C/c3ccc(OC)cc3)S2)C1 (centres undefined),?,0,1,-5%
NCC1OC(O[C@H]2[C@H](O)[C@@H](OC3C(O)C(N)CC(N)C3OC3OC(CO)C(O)C(O)C3N)O[C@@H]2CO)C(N)C(O)C1O (some centres undefined),.,3,.,.
O=c1[nH]c(Nc2ccc(F)cc2)cc2ccccc12,?,-51*,.,-17%
NS(=O)(=O)c1ccc(N2CCCCS2(=O)=O)cc1,.,0,.,.
CCOC(=O)C1=C(C)N=c2s/c(=C\c3ccc(OCC(=O)O)c(OC)c3)c(=O)n2C1c1ccc(OC)cc1 (centres undefined),?,-15,-61*,-22%
CCNc1cccc(S(=O)(=O)N2CCN(S(=O)(=O)c3ccc4c(c3)OCCO4)CC2)c1,-2%,.,.,.
O=C(Nc1ccc([N+](=O)[O-])cc1Cl)c1cc(Br)ccc1O,6%,.,.,.
SMILES,Pin1 inhibitor,PI4K2A block,PI5P4Ka inh,PGK inhibitor
CCN(CC(=O)Nc1ccc(OC)cc1)C(=O)c1ccc2ccccc2c1,2%,-4,-8,8%
CCOC(=O)c1c(N2C(=O)Nc3ccccc3N2O)n[nH]c1-c1cccc(Cl)c1,-1%,0,-66*,-7%
CCN1CCCC1CN (centres undefined),.,0,.,.
O=Cc1ccc(N2CCN(S(=O)(=O)c3ccc4c(c3)CC(=O)N4)CC2)cc1,.,-56*,.,.
COc1cc(/C=N/N=C2/NC(=O)C(CC(=O)O)S2)ccc1OCc1ccc(Cl)cc1 (centres undefined),-8%,2,-9,-5%
S=C1NC(c2ccccc2)N2C(=S)NC(c3ccccc3)N12 (centres undefined),-12%,-7,-81*,8%
C#CCNC(=O)C[C@H]1C[C@@]2(C(=O)OC)C(=C[C@H](C(C)(C)C)O[C@@H]2C)N(Cc2cccc3ccccc23)C1=O,.,1,.,.
